Hits are enriched below; roughly 3.2% of the tested compounds scored in any of these assays.
CHT inh: inhibitors of human choline transporter CHT. AID 488975. actives 0.86% (n = 310,000). B-score at 10 µM. CHT-expressing cells, membrane potential dye, choline response; hits give low values;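 active means B-score over 3 SD under the library average, and starting fluorescence ratio not unusually high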;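 further: choline stimulus applied at its EC90 after an EC20 pre-addition; B-score computed on integrated fluorescence ratio after choline addition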
CHT allo act: allosterically activates the human high affinity choline transporter; Q9GZV3; CHT-expressing cells, membrane potential dye, choline EC20; hits give high values; LV-AA mutant CHT in HEK293 cells; B-score at 10 µM; actives 0.49% (n = 310,000); AID 488977;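 active means initial fluorescence not abnormally high and integrated response B-score, plate-corrected, over 3 SD above library mean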
Rce1 inhib: blocks yeast Ras-converting enzyme. Q03530. yeast membranes, quenched prenylated peptide cleavage fluorescence. calls only. actives 0.27% (n = 290,000);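 active means fall in fluorescence gain of 50% or more versus controls, with final raw signal at or below 3038400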;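 further: plate controls were neutral control wells for no effect and wells lacking membranes for full effect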
ANO1 activ: activates or potentiates the mouse TMEM16A chloride channel | Q8BHY3 | HEK293 TMEM16A/YFP-H148Q/I152L, iodide quench fluorescence; hits give low values | B-score at 10 µM | actives 0.3% (n = 340,000) | AID 623877;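 active means fluorescence-ratio B-score plate-corrected deviation score at least 3 library SD below zero, with starting fluorescence score within 5 deviations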;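 further: channel opened by trigger with iodide after compound preincubation; score built on the fluorescence ratio of max minus min over baseline; more negative score means more quench and so TMEM16A activation or potentiation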
Target sequence (Q8BHY3 whole entry, looked up): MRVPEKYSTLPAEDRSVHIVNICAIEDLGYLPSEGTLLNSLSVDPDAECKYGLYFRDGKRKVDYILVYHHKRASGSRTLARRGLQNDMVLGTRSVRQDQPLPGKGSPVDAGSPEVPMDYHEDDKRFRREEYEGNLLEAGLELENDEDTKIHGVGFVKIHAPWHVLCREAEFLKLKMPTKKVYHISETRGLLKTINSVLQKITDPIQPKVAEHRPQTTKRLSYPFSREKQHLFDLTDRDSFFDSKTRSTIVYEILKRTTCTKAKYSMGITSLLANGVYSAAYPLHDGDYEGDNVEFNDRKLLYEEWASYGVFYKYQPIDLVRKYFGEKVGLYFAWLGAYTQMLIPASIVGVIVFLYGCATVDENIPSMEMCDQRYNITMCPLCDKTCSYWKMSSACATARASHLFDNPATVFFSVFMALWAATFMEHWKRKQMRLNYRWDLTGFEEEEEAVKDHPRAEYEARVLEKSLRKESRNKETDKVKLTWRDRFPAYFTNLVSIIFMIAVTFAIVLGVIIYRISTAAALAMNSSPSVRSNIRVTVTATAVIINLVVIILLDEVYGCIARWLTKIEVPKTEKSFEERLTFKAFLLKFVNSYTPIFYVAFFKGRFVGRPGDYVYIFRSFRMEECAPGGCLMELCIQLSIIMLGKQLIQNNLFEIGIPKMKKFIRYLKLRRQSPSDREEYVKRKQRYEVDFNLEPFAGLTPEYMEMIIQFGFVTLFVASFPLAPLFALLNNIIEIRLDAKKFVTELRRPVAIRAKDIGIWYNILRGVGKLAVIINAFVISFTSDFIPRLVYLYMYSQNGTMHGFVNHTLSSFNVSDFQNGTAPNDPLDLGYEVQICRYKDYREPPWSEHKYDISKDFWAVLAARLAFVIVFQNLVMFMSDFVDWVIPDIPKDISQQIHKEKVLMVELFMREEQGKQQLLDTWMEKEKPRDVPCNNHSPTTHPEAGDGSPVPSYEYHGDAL
Kir21 inh: blocks the mouse Kir2.1 inward-rectifier potassium channel; P35561; HEK293-Kir2.1, FluxOR thallium flux fluorescence; hits give low values; B-score at 10 µM; actives 0.85% (n = 310,000);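 active means fluorescence ratio B-score at or below minus 3 SD of library scores, with starting-brightness B-score within 2 SD, cut at about -4.2 in these data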;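 further: channel flux triggered by added potassium and thallium sulfate stimulus; B-score of peak minus minimum fluorescence over baseline after thallium stimulus; more negative B-score means stronger Kir2.1 block with less thallium influx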
TMEM16A inh: inhibitors of mouse TMEM16A calcium-activated chloride channel | actives 1.2% (n = 310,000) | normalized B-score (activity score, 25-100; higher = stronger inhibition) at 10 µM | HEK293 TMEM16A/YFP iodide influx fluorescence, ionomycin | AID 588511;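 active means ratio plate-corrected score three or more library SD toward inhibition, starting fluorescence score within five deviations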;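 further: score derived from kinetic fluorescence span divided by baseline fluorescence per well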
hERG ctr: counter-screen for Kir2.1 inhibitors: effect on human hERG. shares compounds with Kir21 inh. hERG-expressing cells, thallium flux. inhibition, % at 10 µM. actives 20% (n = 320). AID 2236;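 further: host cells are CHO cells stably expressing hERG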
KCNK9 inh: selectivity of Kir2.1 inhibitors: effect on human KCNK9 | shares compounds with Kir21 inh | KCNK9-expressing cells, ion flux inhibition | inhibition, % at 10 µM | actives 5% (n = 320) | AID 2329
Kir21 ephys inh: mouse Kir2.1 inward rectifier channel inhibition. AID 463252. shares compounds with Kir21 inh. inhibition, % at 25 µM. actives 71% (n = 320). Kir2.1 cells, automated patch-clamp current inhibition
* marks the source's active call; other numbers are inactive results; i = inactive; . = no result given. Unless noted, how the calls were made is not given here.

SMILES	CHT inh	CHT allo act	Rce1 inhib	ANO1 activ	Kir21 inh	TMEM16A inh	hERG ctr	KCNK9 inh	Kir21 ephys inh
Cc1cc(=O)n(C2CCS(=O)(=O)C2)[nH]1 (stereo not drawn)	i	i	i	i	-1.55	i	.	.	.
CC(C)O/C(=N\S(=O)(=O)c1ccc(Cl)cc1)c1ccccc1	i	i	i	i	-8.32*	i	i	i	17.2%*
O=S(=O)(c1ccc(Cl)cc1)N1CCSC1c1ccco1 (stereo not drawn)	i	i	i	i	-6.54*	i	i	i	21.1%*
COc1ccc(Oc2c(-c3ccc(O)cc3O)n[nH]c2C)cc1	i	i	i	i	-5.71*	i	i	i	0.2%*
O=C(O)/C=C/C(=O)N1CCN(c2cccc(Cl)c2)CC1	i	i	i	i	4.29	i	i	i	i
O=C(O)c1c(Cl)cccc1Cl	.	.	.	i	.	.	.	.	.
c1ccc(Cn2c(SCc3nc4ccccc4s3)nnc2-c2ccco2)cc1	i	i	i	i	-7.03*	i	i	i	13.4%*
CCC(=O)c1ccc(OCC(O)Cn2c(C)nc3ccccc32)cc1 (stereo not drawn)	i	i	.	i	.	i	.	.	.
CCn1c(COc2ccc(C)cc2)nnc1SCc1ccc(C#N)cc1	i	i	i	i	-7.91*	i	i	i	7.3%*
Cc1cc(C)c(C)c(OCCCCN(C)Cc2ccccc2)c1	i	i	i	i	-7.28*	i	i	i	8.7%*
Cc1ccc(CN2CCC(c3cc(-c4cccs4)n[nH]3)CC2)cc1	i	i	i	i	-13.3*	i	72.0%*	i	37.4%*
COc1ccc(CCNC(=O)C(C)SCc2ccccc2)cc1 (stereo not drawn)	i	i	i	i	-7.49*	i	i	i	56.0%*
COc1cc(C)c(CN2CCC(n3nccc3NC(=O)C3CC3)CC2)cc1C	i	i	i	i	0.9	i	.	.	.
CCOC(=O)CSc1nc(Cc2ccccc2)nc2ccccc12	i	i	i	i	-5.99*	i	i	i	31.9%*
COc1cccc(CNc2ccc3[nH]c(=O)[nH]c3c2)c1OCc1ccccc1F	i	i	i	i	-7.44*	i	i	i	2.2%*
Cc1ccc(C)c(OCCCNCc2ccccc2)c1	i	i	i	i	-9.36*	i	i	i	74.4%*
COc1ccc(CN(C)CC2CCCN(CCc3ccc(F)cc3)C2)cc1OC (stereo not drawn)	i	i	i	i	-6.23*	i	i	i	22.3%*
COCCCNS(=O)(=O)c1ccc(C)cc1	i	i	i	i	-0.11	i	.	.	.
COC(=O)c1cn(CCOc2ccc(C)cc2)c2ccccc12	i	i	i	i	-1.18	i	.	.	.
CN(C)c1ccc(/C=N/NC(=O)c2nnn(-c3nonc3N)c2COc2ccc(F)cc2)cc1	i	i	i	i	0.24	i	.	.	.
O=C(c1cccc(NS(=O)(=O)c2ccccc2)c1)N1CCCCC1	i	i	i	i	-1.41	i	.	.	.
Cc1ccc(-c2cn3c(n2)CCCC3)cc1	i	i	i	i	-0.35	i	.	.	.
N#C/C(=C\c1ccc(O)c([N+](=O)[O-])c1)c1nc2ccccc2s1	.	.	i	i	0.72	.	.	.	.
COc1ccc(C(CNC(=O)COc2ccc(C)c(C)c2)N2CCCCC2)cc1 (stereo not drawn)	i	i	i	i	-1.39	i	.	.	.
O=S(=O)(c1ccc(F)cc1)N1CCCc2ccccc21	i	i	i	.	-5.99*	i	i	i	19.2%*
SMILES	CHT inh	CHT allo act	Rce1 inhib	ANO1 activ	Kir21 inh	TMEM16A inh	hERG ctr	KCNK9 inh	Kir21 ephys inh
Cc1noc(C)c1COC(=O)CCN1c2ccccc2Sc2ccccc21	i	i	i	i	-7.3*	i	i	i	10.4%*
CCc1cccc(CC)c1NC(=S)NCC(c1cccnc1)N(C)C (stereo not drawn)	i	i	i	i	0.07	i	.	.	.
O=C(Cn1nc(-c2ccccc2)oc1=O)OCC(=O)c1ccccc1	.	.	.	i	.	.	.	.	.
CCOc1cccc(CNCc2cccnc2)c1OCc1ccccc1	i	i	i	i	-7.5*	i	i	i	40.4%*
CCNC(=S)/N=C(/Nc1ccccc1)Nc1nc(C)cc(C)n1	i	i	i	i	2.49	i	i	i	i
CN1CCN(CCCOc2ccc(-c3ccccc3)cc2)CC1	i	i	i	i	-2.22	i	.	.	.
Fc1ccc(N2CCN(Cc3c[nH]c4ccccc34)CC2)cc1	i	i	i	.	-7.87*	i	56.0%*	i	39.8%*
CCn1c(CSCc2ccc(F)cc2)nnc1SCC(=O)NCc1ccccc1	i	i	i	i	-2.11	i	.	.	.
Cc1ccc(CNCC(O)(c2ccccc2)c2ccccc2)cc1	i	i	i	i	-9.24*	i	i	i	i
Cc1ccc(-c2nc3ccccn3c2NCc2ccc3c(c2)OCO3)cc1	i	i	i	i	-7.06*	i	63.0%*	56.0%*	i
COc1ccc(NC(=O)n2ncc3cc(Cl)ccc32)cc1OC	i	i	i	i	-0.15	i	.	.	.
O=C1NC(=O)N(Cc2ccccc2F)C1=O	i	i	i	i	-0.51	i	.	.	.
CCOC(=O)C1CCN(C(=O)c2ccc3c(c2)OCCO3)CC1	.	.	.	i	.	.	.	.	.
Cc1cc(Cl)ccc1OC(C)C(=O)NC(C)C1CCCO1 (stereo not drawn)	i	i	i	i	-8.48*	i	i	i	9.2%*
C=CCc1cccc(/C=N/NC(=O)CCC(=O)Nc2ccc(C)cc2)c1O	i	i	i	i	-1.15	i	.	.	.
CCC(=O)OCC(=O)Nc1ncc(C(F)(F)F)cc1Cl	i	i	i	i	-0.28	i	.	.	.
O=S(=O)(c1ccccc1)N1CCCc2ccccc21	i	i	i	.	-6.45*	i	i	i	22.1%*

Screening data as filed in PubChem BioAssay.
